From PubChem BioAssay
TbPYK inhibitor = qHTS of Trypanosoma Brucei Inhibitors. pyruvate kinase (Trypanosoma brucei), Q57TT1. TbPYK enzyme, Kinase-Glo Plus ATP luminescence, 45 min. Potency, µM (doses to about 76.8 µM), for inactives: top-dose activity, negative = inhibition, hits mostly inhibitors. 0.12% of 410,000 active; further: potency means the concentration at half of the fitted maximal effect; on the % scale 0 is the no-effect control and ±100 the full control effect; nearly all actives have a fitted effect of over 50% in size
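Assay buffer: 50 mM TEA pH 7.2, 100 mM KCl, 10 mM MgCl2, 0.05% BSA, 0.01% Tween-20. Pyruvate kinase from T. brucei plus substrate met compound, then ADP (130 uM final). Luminescence was read post 45 min RT.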
Sm TGR block = qHTS Assay for the Inhibitors of Schistosoma Mansoni Peroxiredoxins; Schistosoma mansoni thioredoxin glutathione reductase (TGR), Q962Y6; purified TGR, DTNB reduction, TNB absorbance 405 nm; Potency, µM (series often up to 114 µM), for the others: at the highest dose activity change, negative = inhibition, most hits filed as inhibitors; 3% of 360,000 active; AID 485364, 2010; further: potency means the concentration at half of the fitted maximal effect; on the % scale 0 is the no-effect control and ±100 the full control effect; nearly all actives have a fitted effect of over 60% in size
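TGR 20 nM + NADPH 100 uM (dispensed conc.), cpd preinc 15 min RT; start with NADPH (500 uM addition) then DTNB (15 mM addition). Kinetic TNB absorbance, 405 nm filter. Four-parameter Hill fit across titration.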
LmPK inh = qHTS Assay for Inhibitors of Leishmania Mexicana Pyruvate Kinase (LmPK); Q27686; purified LmPK, Kinase-Glo ATP luminescence, 1 h; Potency, µM (doses to about 57.5 µM), without a hit: top-dose activity change, negative = inhibition, hits mostly inhibitors; 0.37% of 290,000 active; AID 1721, 2009; further: potency means the concentration at half of the fitted maximal effect; on the % scale 0 is the no-effect control and ±100 the full control effect
Target sequence (Q27686 whole entry, looked up): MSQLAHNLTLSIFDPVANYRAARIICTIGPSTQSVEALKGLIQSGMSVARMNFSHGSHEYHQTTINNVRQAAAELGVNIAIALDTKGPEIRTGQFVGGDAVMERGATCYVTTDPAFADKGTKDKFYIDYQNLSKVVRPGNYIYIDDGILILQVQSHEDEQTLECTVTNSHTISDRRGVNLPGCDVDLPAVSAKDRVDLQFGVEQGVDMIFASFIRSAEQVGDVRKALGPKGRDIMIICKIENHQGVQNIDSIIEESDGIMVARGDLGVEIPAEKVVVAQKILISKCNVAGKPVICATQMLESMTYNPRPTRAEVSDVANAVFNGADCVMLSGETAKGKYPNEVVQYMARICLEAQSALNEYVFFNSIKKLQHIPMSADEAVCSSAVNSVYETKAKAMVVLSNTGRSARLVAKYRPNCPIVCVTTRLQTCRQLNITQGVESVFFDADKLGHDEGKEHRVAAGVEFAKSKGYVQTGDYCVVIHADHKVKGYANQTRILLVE
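qHTS format; LmPK 0.1 nM; substrates PEP 0.5 mM and ADP 0.1 mM. One-hour room-temperature incubation, then coupled luciferase luminescence; 0.5 nM enzyme wells mark activation.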
CHX counter = Cycloheximide Counterscreen for Small Molecule Inhibitors of Shiga Toxin; cell reporter, cycloheximide protein synthesis inhibition counterscreen; max response, %; 12% of 300,000 active; AID 2314, 2010; in the data active means max response mostly above about 13%, no sharp cut-off; inactive means mostly below about 14%; further: read at 38.3 µM for the half of the compounds with a filed dose; 0% is about no effect
Giardia FBPA inh = qHTS Assay for Inhibitors of Fructose-1,6-bisphosphate Aldolase from Giardia Lamblia. A8B2U2. purified Giardia FBPA. Potency, µM (top dose mostly 59.6 µM), for inactives: top-dose activity, negative = inhibition, hits mostly inhibitors. 0.71% of 290,000 active. AID 2451, 2010; further: potency means the concentration at half of the fitted maximal effect; on the % scale 0 is the no-effect control and ±100 the full control effect; nearly all actives have a fitted effect of over 55% in size
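40 nM FBPA preincubated 10 min at RT with compound (up to 57.5 uM final), then substrate plus GAPDH/TPI/NAD/arsenate coupling and diaphorase/resazurin added. Fluorescence read after 20 min at RT, 525/598 nm.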
Shiga toxin inh = A qHTS for Small Molecule Inhibitors of Shiga Toxin. Vero cells, Shiga toxin protein synthesis inhibition reporter. inhibition, % at 38.7 µM. 9.2% of 290,000 active. AID 2315, 2010; in the data active means inhibition mostly above about 28%, no sharp cut-off; inactive means mostly below about 43%; further: 0% is about no effect
* hit, by the source's call; u = inconclusive; x = no result shown; [ ] = dose if it differs, or a comment. Only a selection was taken, and hits are over-represented in it overall. Unless noted, the call rests on the fitted dose curve; in most records, active means well fitted curve in the direction sought with a large enough effect; inconclusive means small, poorly fitted or top-dose-only effect, or another doubt; inactive means no such curve, though single readings can be large; an effect the other way counts as inactive or inconclusive.

SMILES	TbPYK inhibitor	Sm TGR block	LmPK inh	CHX counter	Giardia FBPA inh	Shiga toxin inh
CCN(C[C@H]1N[C@@](C)(C(=O)OC)[C@H]2C(=O)N(C)C(=O)[C@@H]12)C(=O)c1ccc(C(C)(C)C)cc1	2%	x	x	x	x	x
Fc1ccccc1/C=N/N1CCN(Cc2ccccc2Cl)CC1	-2%	10%	2%	19*	u	x
COc1cc(OCc2ccc(C)cc2)ccc1CNC[C@H]1O[C@@H](n2cnc(C(N)=O)n2)[C@H](O)[C@@H]1O	-6%	x	x	x	x	x
Cc1ccc(-n2ncc(C(=O)NCCc3ccccc3)c2C2CCN(C(=O)OC(C)(C)C)CC2)c(C)c1	-1%	3%	x	x	x	x
CCn1cc(C(=O)Nc2ccccc2)c(=O)c2ccc(C)nc21	x	0%[57.1 µM]	1%	1	-2%	27
O=C(N[C@@H](Cc1ccccc1)C(=O)NC1CCCCC1)c1ccco1	2%	0%	0%	14	-5%	23*
COc1cc(C2C(C(C)=O)=C(O)C(=O)N2CCN2CCOCC2)ccc1O (stereo unspecified)	0%	-6%	-14%	-3	-16%	-4
CCCOc1cccc(C(=O)NC(=S)Nc2ccccc2)c1	-9%	u	2%	5	-1%	18
Cc1ccc(Cl)c2sc(N3CCN(C(=O)C4CC4)CC3)nc12	-3%	2%	x	x	x	x
CN1CCN(c2ccc(NC(=O)c3ccc4ccccc4c3)cc2)CC1	-8%	-7%	5%	31*	5%	85*
Cc1cccc(C)c1NC(=O)C(c1ccccc1)N(C)CCc1ccccc1 (stereo unspecified)	1%	x	x	x	x	x
O=C(N/N=C\c1ccncc1)c1ccccc1O	0%	1%	-17%	22	-4%	20
COc1ccc(C(=O)NCCc2ccc(F)cc2)cc1OC	-1%	-1%	-1%	27*	1%	25
O=C1C2C3c4ccccc4C(c4ccccc43)C2C(=O)N1c1nc(-c2ccccc2)cs1 (stereo unspecified)	1%	-17%	7%	-2	-2%	-15
N#Cc1ccc(NC(=O)COC(=O)CCNS(=O)(=O)c2ccccc2)cc1	31%	-2%	-3%	45*	-2%	12
CCOC(=O)C1CCN(C(=O)Nc2ccc(OC(F)(F)F)cc2)CC1	-4%	1%	-2%	34*	0%	63
COc1ccc(CN2CCN(CCCc3ccccc3)C(CCO)C2)c(OC)c1 (stereo unspecified)	0%	2%	-11%	-2	2%	-2
O=C(Nc1cccc(Cl)c1)Nc1ccc2c(c1)C(=O)OC2	-5%	-4%	-6%	17	8%	24
CCOC(=O)C1=C(C)NC(=O)NC1c1ccc([N+](=O)[O-])o1 (stereo unspecified)	-1%	40µM*	-9%	2	-5%	20
C/C(=N\Nc1ccc(C(=O)O)cc1)c1ccc2c(c1)Nc1ccccc1S2	-18%	-31%	-2%	69*	-5%	48*
O=[N+]([O-])c1ccccc1/C=N\Nc1nccs1	-3%	11%	0%	6	-3%	11
CCOC(=O)CC1(NC(=O)C2CCC(=O)N(CCc3ccccc3)C2)CCCCC1 (stereo unspecified)	-10%	-1%	-2%	20*	-1%	30*
Cc1ccc(-n2nc3ccc(NC(=O)C(C)C)cc3n2)cc1	-5%	x	0%	54*	-5%	119*
Cc1ccc(NC(=S)Nc2cccc(S(=O)(=O)Nc3c(C)n(C)n(-c4ccccc4)c3=O)c2)cc1	-4%	50µM*	4%	9	-8%	9
CCOc1ccc(NS(=O)(=O)c2ccc(NC(=O)c3ccccn3)cc2)cc1	-14%	-21%	x	x	x	x
SMILES	TbPYK inhibitor	Sm TGR block	LmPK inh	CHX counter	Giardia FBPA inh	Shiga toxin inh
O=C(Nc1cccnc1)c1sc2cccc(F)c2c1Cl	-6%	-35%	-2%	38*	0%	47*
C/C(=C\c1ccccc1)C(=O)n1nnc2ccccc21	14%	20µM*	-9%	8	5%	7
CCOC(=O)C(CC)/C(C)=N\NC(=O)c1ccccc1O (stereo unspecified)	-5%	4%	-7%	18*	-15%	33*
CN(c1ccccc1)S(=O)(=O)c1cccc(NC(=O)C2=NNC(=O)CC2)c1	-8%	x	x	x	x	x
CC(C)CCN1CN(S(=O)(=O)c2cccs2)c2nc3ccccc3nc21	2%	-14%	6%	11	6%	-7
O=C(CSc1ncc2c(n1)-c1ccc(Cl)cc1N(Cc1ccccc1)S2(=O)=O)Nc1ccccc1C(F)(F)F	-3%	10%	x	x	x	x
O=C(/C=C/c1ccc(Cl)cc1Cl)Nc1cccc(S(=O)(=O)NC2=NCCCCC2)c1	4%	5%	1%	26*	-2%	13*
CC1=NN(C(=O)COc2ccccc2)C(O)(c2ccccc2)C1 (stereo unspecified)	-3%	-4%	0%	-2	8%	-10
Clc1ccc(C[n+]2csc3ccccc32)cc1	u	4.5µM*	2%	19*	-6%	43*
CCN(c1ccccc1)S(=O)(=O)c1ccc(OC)c(NC(=O)CNCCc2ccccc2)c1	3%	14%	5%	25*	u	36
CCc1ccc(C(=O)c2cn(CC(=O)Nc3cc(OC)ccc3OC)c3nc(C)ccc3c2=O)cc1	4%	-1%	x	x	x	x
C=CCOC(=O)/C(=C\c1ccccc1)NC(=O)c1ccc(C)cc1	-1%	x	0%	36*	10%	100*
CN(C)Cc1c(O)ccc2[nH]cnc12	-5%	-24%	0%	-2	-9%	-11
COc1ccccc1CNC(=O)Cn1c(=O)oc2cc(S(=O)(=O)N3CCCC3)ccc21	-5%	-21%	-5%	4	-2%	3
O=C(N/N=C/c1ccc2c(c1)OCO2)C(=O)Nc1ccccc1Cl	-8%	7%	-11%	-2	x	23
CCc1nnc(NC(=O)CSc2nnc(CNC(=O)c3cc(OC)c(OC)c(OC)c3)o2)s1	2%	7%	5%[11.5 µM]	17	6%	96*
COc1ccc(C(=O)c2c3ccc(OC)cc3[n+]([O-])n2Cc2ccc(C(N)=O)cc2)cc1	-2%	-8%	x	x	x	x
Cc1cc(OCc2cc(C(=O)N(C)Cc3nonc3C)no2)cc(C)c1Cl	-2%	0%	5%	11	-3%	-2
O=C(Nc1ccccc1Cl)c1ccc2ccccc2c1	2%	4%	-1%	21	-4%	11
Cc1cccc(NC(=O)CO/N=C/c2ccc3c(c2)OCO3)c1	-11%	1%	0%	8	4%	-3
CCNC(=O)O/N=C(\C)c1sc(-c2ccccc2)nc1C	1%	5%	-4%	39*	-6%	61*
COc1ccc(CN2CCCN(CC(=O)Nc3cc(C)ccc3C)S2(=O)=O)cc1	-3%	-2%	x	x	x	x
O=C(CCl)Nc1ccccc1C(=O)Nc1ccc2c(c1)OCO2	2%	0%	8%	57*	-16%	41*
